# Assay results as given in the supplement of paper PMC8728848.
# The sample as a whole holds a higher share of the strongest signals than the screen did.
# B1: LSL-150 (Laetiporus sulphureus), Q7Z8V1 (protein)
# chain: MTDIYIPPEGLYFRLLGFASRQVIFARNSPSPDVGLSPVNDQATDQYFSLIYGTGEHAGLYAIKSKATGKVLFSRRPAEPYVGQIDGDGRYPDNWFKIEPGKTYLSKYFRLVQPSTGTALVSRTHLQPYFWNHPQTEVFDDQYFTFLFEDHHHHHH
# Assays:
# Experiment in all cases: glycan array binding signal (z-score within array); higher = stronger binding
# Settings in all cases: glycan notation: IUPAC condensed, linker removed
# [1] = molecular target: Neu5Ac(a2-3)Gal(b1-3)[Neu5Ac(a2-6)]GalNAc
# Summary of the method: (§1)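 The binding signal is a Z-score computed within each array and averaged over linkers. Arrays of the same protein sequence at different concentrations or buffers were also averaged together. Data originate from 3228 arrays in the Consortium for Functional Glycomics database, kept only where the protein sequence was available.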
# [2] = molecular target: Neu5Ac(a2-3)Gal(b1-4)[Fuc(a1-3)]GlcNAc(b1-6)[Neu5Ac(a2-3)Gal(b1-3)]GalNAc
# Summary of the method: as §1
# [3] = molecular target: Neu5Ac(a2-3)GalNAc(b1-4)GlcNAc
# Summary of the method: as §1
# [4] = molecular target: Neu5Ac(a2-6)Gal(b1-4)GlcNAc(b1-2)Man(a1-3)[Neu5Ac(a2-6)Gal(b1-4)GlcNAc(b1-2)Man(a1-6)]Man(b1-4)GlcNAc(b1-4)[Fuc(a1-6)]GlcNAc
# Summary of the method: as §1
# [5] = molecular target: Neu5Ac(a2-6)Gal(b1-4)GlcNAc(b1-3)Gal(b1-4)GlcNAc
# Summary of the method: as §1
# [6] = molecular target: Neu5Ac(a2-6)Gal(b1-4)GlcNAc(b1-6)GalNAc
# Summary of the method: as §1
# [7] = molecular target: Neu5Ac(a2-6)Gal(b1-4)GlcNAc(b1-6)[Gal(b1-3)]GalNAc
# Summary of the method: as §1
# Neu5Gc(a2-3)Gal(b1-4)Glc = molecular target: Neu5Gc(a2-3)Gal(b1-4)Glc
# Summary of the method: as §1
# [8] = molecular target: Neu5Gc(a2-6)Gal(b1-4)GlcNAc
# Summary of the method: as §1
# [9] = molecular target: Neu5Gc(a2-8)Neu5Gc(a2-3)Gal(b1-4)GlcNAc(b1-3)Gal(b1-4)GlcNAc
# Summary of the method: as §1
binder,measurement,setting,value
B1,glycan array binding signal (z-score),[1],-0.208
same,glycan array binding signal (z-score),[2],-0.203
same,glycan array binding signal (z-score),[3],-0.213
same,glycan array binding signal (z-score),[4],-0.208
same,glycan array binding signal (z-score),[5],-0.079
same,glycan array binding signal (z-score),[6],-0.203
same,glycan array binding signal (z-score),[7],-0.194
same,glycan array binding signal (z-score),Neu5Gc(a2-3)Gal(b1-4)Glc,-0.205
same,glycan array binding signal (z-score),[8],-0.206
same,glycan array binding signal (z-score),[9],-0.196
